Data from PubChem BioAssay AID1529 (NMMLSC, 2009).
About 4,200 (1.4%) of roughly 290,000 compounds were called active. What follows is part of a selection rich in actives, with near analogues and random picks from the rest. Unmarked numbers belong to inactive results.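 Rule for the calls: active = binding response more than 3 SD above or below the average of its plate-row segment, actives on both sides; inconclusive = wells at one plate position flagged as instrument error; inactive = the rest.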

Target: Mitogen-activated protein kinase kinase kinase 3 (Homo sapiens) (UniProt Q99759)
Sequence (Q99759 whole entry, looked up): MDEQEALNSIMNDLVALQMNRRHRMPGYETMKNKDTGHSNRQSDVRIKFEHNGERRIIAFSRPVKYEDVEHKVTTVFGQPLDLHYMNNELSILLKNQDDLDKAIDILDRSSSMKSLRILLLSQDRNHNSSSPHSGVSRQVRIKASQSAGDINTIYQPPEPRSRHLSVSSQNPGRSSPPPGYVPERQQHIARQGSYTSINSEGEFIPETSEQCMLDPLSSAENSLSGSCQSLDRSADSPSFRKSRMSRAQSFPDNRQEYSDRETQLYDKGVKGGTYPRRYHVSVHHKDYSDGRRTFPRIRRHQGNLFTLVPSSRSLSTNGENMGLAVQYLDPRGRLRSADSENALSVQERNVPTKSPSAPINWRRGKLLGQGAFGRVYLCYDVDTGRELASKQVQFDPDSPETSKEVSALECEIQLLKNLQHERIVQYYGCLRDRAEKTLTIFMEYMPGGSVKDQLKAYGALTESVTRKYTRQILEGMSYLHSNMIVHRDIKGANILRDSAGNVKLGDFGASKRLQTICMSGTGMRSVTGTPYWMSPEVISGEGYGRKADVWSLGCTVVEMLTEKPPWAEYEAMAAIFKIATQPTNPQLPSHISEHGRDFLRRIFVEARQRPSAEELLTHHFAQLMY
Assay: modulators of MEKK3-MEK5 PB1 binding, primary screen, biochemical, wildtype MEKK3, multiplex bead flow cytometry, Alexa488-MEK5 (AID 1529);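 note: Alexa488 bead fluorescence after subtracting the streptavidin-only scavenger bead signal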
Conditions: bead-based flow cytometry, Alexa488-MEK5 binding to MEKK3; at 10 µM; actives lie on both sides

Row | SMILES | binding response (% of control)
1 | COc1ccc(-c2nn(CCC#N)cc2C(=O)Nc2ccc(C(C)=O)cc2)cc1 | 111%
2 | COC(=O)C1=C(c2cc3ccccc3s2)C[C@@H]2CC[C@H]1N2C(=O)NCc1cccc2ccccc12 | 105%
3 | O=C(COC(=O)c1ccccc1)Nc1ccc(Cl)cc1C(=O)c1ccccc1 | 131% (active)
4 | O=C1NC(=O)C(CCc2ccccn2)(Cc2cccc(Cl)c2Cl)C(=O)N1c1ccc(Br)cc1 (stereo not given) | 89%
5 | Cc1ccc(CN2CCCC(C(=O)c3ccc4c(c3)OCO4)C2)cc1C (stereo not given) | 49% [inhibitor] (active)
6 | COc1ccc2c(c1)[C@]13CCCCC1C(C2)N(C)CC3 (stereo not given in full) | 100%
7 | CN(C)C(=O)Oc1ccc2c(c1)O/C(=C\c1ccccc1)C2=O | 102%
8 | COc1ccc(C(=O)C2CCCN(Cc3ccc(C)s3)C2)cc1OC (stereo not given) | 103%
9 | COc1ccc2c(c1O)-c1cccc3c1[C@@H](C2)N(C)CC3 | 95%
10 | CN1CCN(C(=S)SCC(=O)Nc2ccc(Cl)cc2C(=O)c2ccccc2)CC1 | 108%
11 | Cc1ccsc1C(=O)C1CCCN(Cc2ccc(O)cc2)C1 (stereo not given) | 96%
12 | COc1ccc2[nH]c3c(c2c1)CCN[C@H]3C | 105%
13 | COC(=O)C1=C(c2cc3ccccc3o2)C[C@@H]2CC[C@H]1N2C(=O)NC1CCCCC1 | 103%
14 | Cc1cc(=O)oc2c(C)c(OCC(=O)N3CCN(Cc4ccc5c(c4)OCO5)CC3)ccc12 | 106%
15 | O=C(Cc1ccccc1[N+](=O)[O-])N1CCN(Cc2ccc3c(c2)OCO3)CC1 | 46% [inhibitor] (active)
16 | NCC(O)c1ccc(O)cc1 (stereo not given) | 74% [inhibitor] (active)
17 | CNCC(O)c1cc(F)c(OCc2ccccc2)c(OCc2ccccc2)c1F (stereo not given) | 103%
18 | COC(=O)C1=C(c2cc3ccccc3s2)C[C@@H]2CC[C@H]1N2C(=O)NCCO | 107%
19 | COc1cccc(C(=O)N2C[C@H]3C[C@@H](C2)c2cccc(=O)n2C3)c1 | 98%
20 | Fc1ccc(N2CCN(Cc3ccc4c(c3)OCO4)CC2)cc1 | 98%
21 | CN(C)CC1CCCCC1OC(=O)c1ccc(Cl)c(Cl)c1 (stereo not given) | 135% (active)
22 | COc1cccc(OC)c1C(=O)NC(=S)N1C[C@H]2C[C@H](C1)c1cccc(=O)n1C2 | 103%
23 | O=C(CCNS(=O)(=O)c1ccccc1)Nc1ccc(Cl)cc1C(=O)c1ccccc1 | 107%
24 | Cc1ccc(N2C(=O)NC(=O)C(CCc3ccncc3)(Cc3cccc(Cl)c3Cl)C2=O)cc1 (stereo not given) | 138% (active)
25 | CCOc1ccc(CN(CCCl)CCCl)cc1C(=O)OC | 111%
26 | CN(C)CC1Oc2ccccc2OC1(O)c1ccccc1 (stereo not given) | 106%
27 | COC(=O)C1=C(c2ccccc2)C[C@@H]2CC[C@H]1N2C(=O)N1CCCCC1 | 102%
28 | CC[C@H]1CC2CN3CCc4c([nH]c5ccccc45)C(C(=O)OC)(C2)C13 (stereo not given in full) | 99%
29 | COC(=O)C1=C(c2cc3ccccc3s2)C[C@@H]2CC[C@H]1N2C(=O)NC(C)C | 108%
30 | CCCn1c(C(=O)c2ccccc2OC)nc2ccccc21 | 98%
